# How the values were obtained:
# Experiment in all cases: PBM; 200 nM protein, PBS
# Conditions in all cases: dsDNA, one strand shown
# HESX1 [1] = molecular target: HESX1 (Homo sapiens, UniProt Q9UBX0 95-180, R165K)
# HESX1 [2] = molecular target: HESX1 (Homo sapiens, UniProt Q9UBX0 95-180)
# HESX1 [3] = molecular target: HESX1 (Homo sapiens, UniProt Q9UBX0 95-180, R109Q)
# HESX1 [4] = molecular target: HESX1 (Homo sapiens, UniProt Q9UBX0 95-180, P111T)
# HESX1 [5] = molecular target: HESX1 (Homo sapiens, UniProt Q9UBX0 95-180, F115L)
# Sequence of HESX1 (Homo sapiens, UniProt Q9UBX0 95-180, F115L) (Q9UBX0 95-180 F115L): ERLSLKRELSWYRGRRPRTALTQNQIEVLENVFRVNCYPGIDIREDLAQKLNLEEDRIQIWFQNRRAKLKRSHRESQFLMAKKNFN
# ALX1 [6] = molecular target: ALX1 (Homo sapiens, UniProt Q15699 118-204, L144V)
# Sequence of ALX1 (Homo sapiens, UniProt Q15699 118-204, L144V) (Q15699 118-204 L144V): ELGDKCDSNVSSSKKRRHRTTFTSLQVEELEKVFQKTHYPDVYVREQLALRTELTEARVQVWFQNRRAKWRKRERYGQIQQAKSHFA
# ALX1 [7] = molecular target: ALX1 (Homo sapiens, UniProt Q15699 118-204, L144R)
# Sequence of ALX1 (Homo sapiens, UniProt Q15699 118-204, L144R) (Q15699 118-204 L144R): as the sequence (Q15699 118-204 L144V) above, with V27R counted along it
# ALX1 [8] = molecular target: ALX1 (Homo sapiens, UniProt Q15699 118-204)
# Sequence of ALX1 (Homo sapiens, UniProt Q15699 118-204) (Q15699 118-204): as the sequence (Q15699 118-204 L144V) above, with V27L counted along it
# PRRX1 [9] = molecular target: PRRX1 (Homo sapiens, UniProt P54821 80-166, F113S)
# Sequence of PRRX1 (Homo sapiens, UniProt P54821 80-166, F113S) (P54821 80-166 F113S): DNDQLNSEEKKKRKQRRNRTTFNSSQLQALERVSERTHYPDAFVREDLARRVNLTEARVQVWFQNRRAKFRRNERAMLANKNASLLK
# MSX2 [10] = molecular target: MSX2 (Homo sapiens, UniProt P35548 130-214, R199I)
# Sequence of MSX2 (Homo sapiens, UniProt P35548 130-214, R199I) (P35548 130-214 R199I): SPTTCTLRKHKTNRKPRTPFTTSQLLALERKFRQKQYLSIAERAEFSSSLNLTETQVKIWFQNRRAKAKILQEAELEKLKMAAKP
# MSX2 [11] = molecular target: MSX2 (Homo sapiens, UniProt P35548 130-214)
# Sequence of MSX2 (Homo sapiens, UniProt P35548 130-214) (P35548 130-214): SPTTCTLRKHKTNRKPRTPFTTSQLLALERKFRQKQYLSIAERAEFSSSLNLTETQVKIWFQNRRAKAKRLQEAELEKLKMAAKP
# PROP1 [12] = molecular target: PROP1 (Homo sapiens, UniProt O75360 56-141, R99H)
# Sequence of PROP1 (Homo sapiens, UniProt O75360 56-141, R99H) (O75360 56-141 R99H): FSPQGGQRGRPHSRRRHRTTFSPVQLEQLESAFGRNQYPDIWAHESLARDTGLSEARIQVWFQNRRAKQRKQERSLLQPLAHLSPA
# ALX3 [13] = molecular target: ALX3 (Homo sapiens, UniProt O95076 139-225, L168Q)
# Sequence of ALX3 (Homo sapiens, UniProt O95076 139-225, L168Q) (O95076 139-225 L168Q): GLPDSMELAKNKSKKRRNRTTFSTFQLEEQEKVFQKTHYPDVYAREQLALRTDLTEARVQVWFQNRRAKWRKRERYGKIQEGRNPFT
# MSX2 [14] = molecular target: MSX2 (Homo sapiens, UniProt P35548 130-214, F161Y)
# Sequence of MSX2 (Homo sapiens, UniProt P35548 130-214, F161Y) (P35548 130-214 F161Y): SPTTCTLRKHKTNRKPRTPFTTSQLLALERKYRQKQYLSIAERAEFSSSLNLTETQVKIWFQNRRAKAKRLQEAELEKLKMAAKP
# PRRX1 [15] = molecular target: PRRX1 (Homo sapiens, UniProt P54821 80-166)
# Sequence of PRRX1 (Homo sapiens, UniProt P54821 80-166) (P54821 80-166): as the sequence (P54821 80-166 F113S) above, with S34F counted along it
# ALX4 [16] = molecular target: ALX4 (Homo sapiens, UniProt Q9H161 200-286)
# Sequence of ALX4 (Homo sapiens, UniProt Q9H161 200-286) (Q9H161 200-286): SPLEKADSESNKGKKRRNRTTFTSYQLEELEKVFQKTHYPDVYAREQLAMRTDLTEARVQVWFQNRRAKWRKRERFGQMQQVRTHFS
# ALX4 [17] = molecular target: ALX4 (Homo sapiens, UniProt Q9H161 200-286, Q225E)
# Sequence of ALX4 (Homo sapiens, UniProt Q9H161 200-286, Q225E) (Q9H161 200-286 Q225E): as the sequence (Q9H161 200-286) above, with Q26E counted along it
# PROP1 [18] = molecular target: PROP1 (Homo sapiens, UniProt O75360 56-141)
# Sequence of PROP1 (Homo sapiens, UniProt O75360 56-141) (O75360 56-141): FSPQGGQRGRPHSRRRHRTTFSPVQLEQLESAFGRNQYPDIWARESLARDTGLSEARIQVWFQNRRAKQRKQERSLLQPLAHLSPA
# PROP1 [19] = molecular target: PROP1 (Homo sapiens, UniProt O75360 56-141, F88S)
# Sequence of PROP1 (Homo sapiens, UniProt O75360 56-141, F88S) (O75360 56-141 F88S): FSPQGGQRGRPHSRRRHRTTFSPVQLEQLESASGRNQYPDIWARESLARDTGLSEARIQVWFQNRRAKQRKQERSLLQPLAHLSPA
# ALX3 [20] = molecular target: ALX3 (Homo sapiens, UniProt O95076 139-225, L168V)
# Sequence of ALX3 (Homo sapiens, UniProt O95076 139-225, L168V) (O95076 139-225 L168V): as the sequence (O95076 139-225 L168Q) above, with Q30V counted along it
# Sequence of HESX1 (Homo sapiens, UniProt Q9UBX0 95-180, R165K) (Q9UBX0 95-180 R165K): as the sequence (Q9UBX0 95-180 F115L) above, with L21F, R71K counted along it
# Sequence of HESX1 (Homo sapiens, UniProt Q9UBX0 95-180, R109Q) (Q9UBX0 95-180 R109Q): as the sequence (Q9UBX0 95-180 F115L) above, with R15Q, L21F counted along it
# Sequence of HESX1 (Homo sapiens, UniProt Q9UBX0 95-180) (Q9UBX0 95-180): as the sequence (Q9UBX0 95-180 F115L) above, with L21F counted along it
# Sequence of HESX1 (Homo sapiens, UniProt Q9UBX0 95-180, P111T) (Q9UBX0 95-180 P111T): as the sequence (Q9UBX0 95-180 F115L) above, with P17T, L21F counted along it
sequence,measurement,setting,value
GCCAGACC,binding signal,HESX1 [1],"6.33 upbm affinity estimate (log intensity, higher = more binding, comparable within an allelic series)"
same,binding signal,HESX1 [2],"6.38 upbm affinity estimate (log intensity, higher = more binding, comparable within an allelic series)"
same,binding signal,HESX1 [3],"6.33 upbm affinity estimate (log intensity, higher = more binding, comparable within an allelic series)"
same,binding signal,HESX1 [4],"6.36 upbm affinity estimate (log intensity, higher = more binding, comparable within an allelic series)"
same,binding signal,HESX1 [5],"6.43 upbm affinity estimate (log intensity, higher = more binding, comparable within an allelic series)"
CCTAGCTC,binding signal,HESX1 [1],"6.41 upbm affinity estimate (log intensity, higher = more binding, comparable within an allelic series)"
same,binding signal,HESX1 [2],"6.56 upbm affinity estimate (log intensity, higher = more binding, comparable within an allelic series)"
same,binding signal,HESX1 [3],"6.57 upbm affinity estimate (log intensity, higher = more binding, comparable within an allelic series)"
same,binding signal,HESX1 [4],"6.46 upbm affinity estimate (log intensity, higher = more binding, comparable within an allelic series)"
same,binding signal,HESX1 [5],"6.62 upbm affinity estimate (log intensity, higher = more binding, comparable within an allelic series)"
CGATTATC,binding signal,HESX1 [1],"8.23 upbm affinity estimate (log intensity, higher = more binding, comparable within an allelic series)"
same,binding signal,HESX1 [2],"8.64 upbm affinity estimate (log intensity, higher = more binding, comparable within an allelic series)"
same,binding signal,HESX1 [5],"6.88 upbm affinity estimate (log intensity, higher = more binding, comparable within an allelic series)"
GCCAGCCC,binding signal,HESX1 [1],"6.58 upbm affinity estimate (log intensity, higher = more binding, comparable within an allelic series)"
same,binding signal,HESX1 [2],"6.38 upbm affinity estimate (log intensity, higher = more binding, comparable within an allelic series)"
same,binding signal,ALX1 [6],"6.53 upbm affinity estimate (log intensity, higher = more binding, comparable within an allelic series)"
same,binding signal,ALX1 [7],"6.62 upbm affinity estimate (log intensity, higher = more binding, comparable within an allelic series)"
same,binding signal,HESX1 [3],"6.42 upbm affinity estimate (log intensity, higher = more binding, comparable within an allelic series)"
same,binding signal,HESX1 [4],"6.51 upbm affinity estimate (log intensity, higher = more binding, comparable within an allelic series)"
same,binding signal,HESX1 [5],"6.51 upbm affinity estimate (log intensity, higher = more binding, comparable within an allelic series)"
same,binding signal,ALX1 [8],"6.43 upbm affinity estimate (log intensity, higher = more binding, comparable within an allelic series)"
ACAATTAT,binding signal,HESX1 [1],"11.8 upbm affinity estimate (log intensity, higher = more binding, comparable within an allelic series)"
same,binding signal,PRRX1 [9],"11.2 upbm affinity estimate (log intensity, higher = more binding, comparable within an allelic series)"
same,binding signal,HESX1 [2],"12.1 upbm affinity estimate (log intensity, higher = more binding, comparable within an allelic series)"
same,binding signal,MSX2 [10],"12.6 upbm affinity estimate (log intensity, higher = more binding, comparable within an allelic series)"
same,binding signal,MSX2 [11],"13.8 upbm affinity estimate (log intensity, higher = more binding, comparable within an allelic series)"
same,binding signal,HESX1 [3],"8.44 upbm affinity estimate (log intensity, higher = more binding, comparable within an allelic series)"
same,binding signal,PROP1 [12],"10.8 upbm affinity estimate (log intensity, higher = more binding, comparable within an allelic series)"
same,binding signal,ALX3 [13],"10.2 upbm affinity estimate (log intensity, higher = more binding, comparable within an allelic series)"
same,binding signal,HESX1 [4],"10.3 upbm affinity estimate (log intensity, higher = more binding, comparable within an allelic series)"
same,binding signal,MSX2 [14],"13.4 upbm affinity estimate (log intensity, higher = more binding, comparable within an allelic series)"
same,binding signal,HESX1 [5],"7.61 upbm affinity estimate (log intensity, higher = more binding, comparable within an allelic series)"
same,binding signal,PRRX1 [15],"13.2 upbm affinity estimate (log intensity, higher = more binding, comparable within an allelic series)"
TCCCCCCA,binding signal,HESX1 [1],"6.55 upbm affinity estimate (log intensity, higher = more binding, comparable within an allelic series)"
same,binding signal,HESX1 [2],"6.5 upbm affinity estimate (log intensity, higher = more binding, comparable within an allelic series)"
same,binding signal,HESX1 [3],"6.55 upbm affinity estimate (log intensity, higher = more binding, comparable within an allelic series)"
same,binding signal,HESX1 [4],"6.52 upbm affinity estimate (log intensity, higher = more binding, comparable within an allelic series)"
same,binding signal,HESX1 [5],"6.55 upbm affinity estimate (log intensity, higher = more binding, comparable within an allelic series)"
ATAATTGC,binding signal,HESX1 [1],"12.2 upbm affinity estimate (log intensity, higher = more binding, comparable within an allelic series)"
same,binding signal,ALX4 [16],"13.6 upbm affinity estimate (log intensity, higher = more binding, comparable within an allelic series)"
same,binding signal,PRRX1 [9],"11.1 upbm affinity estimate (log intensity, higher = more binding, comparable within an allelic series)"
same,binding signal,ALX4 [17],"12.7 upbm affinity estimate (log intensity, higher = more binding, comparable within an allelic series)"
same,binding signal,HESX1 [2],"12.4 upbm affinity estimate (log intensity, higher = more binding, comparable within an allelic series)"
same,binding signal,MSX2 [10],"12.9 upbm affinity estimate (log intensity, higher = more binding, comparable within an allelic series)"
same,binding signal,ALX1 [6],"11.4 upbm affinity estimate (log intensity, higher = more binding, comparable within an allelic series)"
same,binding signal,ALX1 [7],"11.1 upbm affinity estimate (log intensity, higher = more binding, comparable within an allelic series)"
same,binding signal,MSX2 [11],"14 upbm affinity estimate (log intensity, higher = more binding, comparable within an allelic series)"
same,binding signal,PROP1 [18],"11.1 upbm affinity estimate (log intensity, higher = more binding, comparable within an allelic series)"
same,binding signal,HESX1 [3],"8.36 upbm affinity estimate (log intensity, higher = more binding, comparable within an allelic series)"
same,binding signal,PROP1 [12],"10.9 upbm affinity estimate (log intensity, higher = more binding, comparable within an allelic series)"
same,binding signal,ALX3 [13],"10.3 upbm affinity estimate (log intensity, higher = more binding, comparable within an allelic series)"
same,binding signal,HESX1 [4],"10.6 upbm affinity estimate (log intensity, higher = more binding, comparable within an allelic series)"
same,binding signal,PROP1 [19],"7.6 upbm affinity estimate (log intensity, higher = more binding, comparable within an allelic series)"
same,binding signal,MSX2 [14],"13.6 upbm affinity estimate (log intensity, higher = more binding, comparable within an allelic series)"
same,binding signal,HESX1 [5],"7.74 upbm affinity estimate (log intensity, higher = more binding, comparable within an allelic series)"
same,binding signal,PRRX1 [15],"13.2 upbm affinity estimate (log intensity, higher = more binding, comparable within an allelic series)"
ACGCTGCG,binding signal,HESX1 [1],"6.32 upbm affinity estimate (log intensity, higher = more binding, comparable within an allelic series)"
same,binding signal,HESX1 [2],"6.32 upbm affinity estimate (log intensity, higher = more binding, comparable within an allelic series)"
same,binding signal,ALX1 [6],"6.28 upbm affinity estimate (log intensity, higher = more binding, comparable within an allelic series)"
same,binding signal,ALX1 [7],"6.23 upbm affinity estimate (log intensity, higher = more binding, comparable within an allelic series)"
same,binding signal,HESX1 [3],"6.51 upbm affinity estimate (log intensity, higher = more binding, comparable within an allelic series)"
same,binding signal,HESX1 [4],"6.42 upbm affinity estimate (log intensity, higher = more binding, comparable within an allelic series)"
same,binding signal,HESX1 [5],"6.51 upbm affinity estimate (log intensity, higher = more binding, comparable within an allelic series)"
same,binding signal,ALX1 [8],"6.21 upbm affinity estimate (log intensity, higher = more binding, comparable within an allelic series)"
GCCCCCCA,binding signal,HESX1 [1],"6.24 upbm affinity estimate (log intensity, higher = more binding, comparable within an allelic series)"
same,binding signal,HESX1 [2],"6.28 upbm affinity estimate (log intensity, higher = more binding, comparable within an allelic series)"
same,binding signal,HESX1 [3],"6.41 upbm affinity estimate (log intensity, higher = more binding, comparable within an allelic series)"
same,binding signal,HESX1 [4],"6.34 upbm affinity estimate (log intensity, higher = more binding, comparable within an allelic series)"
same,binding signal,HESX1 [5],"6.4 upbm affinity estimate (log intensity, higher = more binding, comparable within an allelic series)"
GCGAGCGC,binding signal,HESX1 [1],"6.46 upbm affinity estimate (log intensity, higher = more binding, comparable within an allelic series)"
same,binding signal,HESX1 [2],"6.44 upbm affinity estimate (log intensity, higher = more binding, comparable within an allelic series)"
same,binding signal,PROP1 [18],"6.62 upbm affinity estimate (log intensity, higher = more binding, comparable within an allelic series)"
same,binding signal,HESX1 [3],"6.48 upbm affinity estimate (log intensity, higher = more binding, comparable within an allelic series)"
same,binding signal,PROP1 [12],"6.66 upbm affinity estimate (log intensity, higher = more binding, comparable within an allelic series)"
same,binding signal,HESX1 [4],"6.41 upbm affinity estimate (log intensity, higher = more binding, comparable within an allelic series)"
same,binding signal,PROP1 [19],"6.75 upbm affinity estimate (log intensity, higher = more binding, comparable within an allelic series)"
same,binding signal,HESX1 [5],"6.54 upbm affinity estimate (log intensity, higher = more binding, comparable within an allelic series)"
CCCGGCTC,binding signal,HESX1 [1],"6.39 upbm affinity estimate (log intensity, higher = more binding, comparable within an allelic series)"
same,binding signal,HESX1 [2],"6.47 upbm affinity estimate (log intensity, higher = more binding, comparable within an allelic series)"
same,binding signal,HESX1 [3],"6.38 upbm affinity estimate (log intensity, higher = more binding, comparable within an allelic series)"
same,binding signal,HESX1 [4],"6.47 upbm affinity estimate (log intensity, higher = more binding, comparable within an allelic series)"
same,binding signal,HESX1 [5],"6.5 upbm affinity estimate (log intensity, higher = more binding, comparable within an allelic series)"
GCCGGTCC,binding signal,HESX1 [1],"6.49 upbm affinity estimate (log intensity, higher = more binding, comparable within an allelic series)"
same,binding signal,HESX1 [2],"6.35 upbm affinity estimate (log intensity, higher = more binding, comparable within an allelic series)"
same,binding signal,HESX1 [3],"6.44 upbm affinity estimate (log intensity, higher = more binding, comparable within an allelic series)"
same,binding signal,HESX1 [4],"6.43 upbm affinity estimate (log intensity, higher = more binding, comparable within an allelic series)"
same,binding signal,HESX1 [5],"6.58 upbm affinity estimate (log intensity, higher = more binding, comparable within an allelic series)"
CGCACGCC,binding signal,HESX1 [1],"6.51 upbm affinity estimate (log intensity, higher = more binding, comparable within an allelic series)"
same,binding signal,HESX1 [2],"6.47 upbm affinity estimate (log intensity, higher = more binding, comparable within an allelic series)"
same,binding signal,PROP1 [18],"6.43 upbm affinity estimate (log intensity, higher = more binding, comparable within an allelic series)"
same,binding signal,HESX1 [3],"6.54 upbm affinity estimate (log intensity, higher = more binding, comparable within an allelic series)"
same,binding signal,PROP1 [12],"6.77 upbm affinity estimate (log intensity, higher = more binding, comparable within an allelic series)"
same,binding signal,HESX1 [4],"6.43 upbm affinity estimate (log intensity, higher = more binding, comparable within an allelic series)"
same,binding signal,PROP1 [19],"6.63 upbm affinity estimate (log intensity, higher = more binding, comparable within an allelic series)"
same,binding signal,HESX1 [5],"6.48 upbm affinity estimate (log intensity, higher = more binding, comparable within an allelic series)"
CCGAGACC,binding signal,HESX1 [1],"6.38 upbm affinity estimate (log intensity, higher = more binding, comparable within an allelic series)"
same,binding signal,HESX1 [2],"6.35 upbm affinity estimate (log intensity, higher = more binding, comparable within an allelic series)"
same,binding signal,PROP1 [18],"6.57 upbm affinity estimate (log intensity, higher = more binding, comparable within an allelic series)"
same,binding signal,HESX1 [3],"6.45 upbm affinity estimate (log intensity, higher = more binding, comparable within an allelic series)"
same,binding signal,PROP1 [12],"6.84 upbm affinity estimate (log intensity, higher = more binding, comparable within an allelic series)"
same,binding signal,ALX3 [13],"7.73 upbm affinity estimate (log intensity, higher = more binding, comparable within an allelic series)"
same,binding signal,HESX1 [4],"6.33 upbm affinity estimate (log intensity, higher = more binding, comparable within an allelic series)"
same,binding signal,ALX3 [20],"7.74 upbm affinity estimate (log intensity, higher = more binding, comparable within an allelic series)"
same,binding signal,PROP1 [19],"6.43 upbm affinity estimate (log intensity, higher = more binding, comparable within an allelic series)"
same,binding signal,HESX1 [5],"6.5 upbm affinity estimate (log intensity, higher = more binding, comparable within an allelic series)"
